Sampled rows, rich in hits. Any-hit rate of the full collection: about 0.94%.
Mtb hypoxia rep: PubChem AID 1159583. fluorescence inhibition, % (no concentration beside the values). M. tuberculosis hypoxia-regulated fluorescent reporter, fluorescence. 300,000 tested, 0.1% active; in the data active = fluorescence inhibition mostly above about 23%, no sharp cut-off; inactive = mostly below about 17%
MazEF act: activators of E. coli MazEF toxin-antitoxin RNase, primary screen, biochemical, fluorescence, uHTS | FAM/BHQ RNA-DNA oligo cleavage fluorescence, 5 h | AID 504720, 2011 | 350,000 tested, 0.32% active | activation, % at 20 µM | Endoribonuclease toxin MazF (Escherichia coli (strain K12)), P0AE70; in the data active = activation above about 50%
Target sequence (P0AE70 whole entry, looked up): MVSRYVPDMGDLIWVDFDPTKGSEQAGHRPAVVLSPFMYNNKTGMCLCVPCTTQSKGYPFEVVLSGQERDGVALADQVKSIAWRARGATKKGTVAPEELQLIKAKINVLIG
Vc quorum ag: inducers of Vibrio cholerae quorum light production without autoinducers, primary screen, BH1578 luxS cqsA deficient, single point; 350,000 tested, 0.16% active; activation, % at 18.7 µM; V. cholerae BH1578 lux reporter, luminescence, 6 h; in the data active = activation mostly above about 9.7%, no sharp cut-off
SSB-PriA inh: inhibitors of Klebsiella pneumoniae PriA binding to SSB C-terminal tail, primary screen, biochemical, AlphaScreen | PriA–SSB C-terminal tail interaction (Klebsiella pneumoniae) | AlphaScreen SSBct-PriA binding, biotinylated peptide | inhibition, % at 33 µM | 430,000 tested, 0.6% active | AID 1272365, 2023; in the data active = inhibition mostly above about 37%, no sharp cut-off; inactive = mostly below about 20%;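 also: plate controls were negative control peptide for no effect and reference peptide for full effect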
* hit, by the source's call; i = inactive; . = not tested or not shown; ! = a repeat was not active.

SMILES | Mtb hypoxia rep | MazEF act | Vc quorum ag | SSB-PriA inh
O=C(c1ccc(Br)cc1)c1ccc(N2CCOCC2)c([N+](=O)[O-])c1 | . | . | . | 82*
O=C(OC1CN(c2nc3ccc(F)cc3s2)C1)[C@@H]1COc2ccccc2O1 | . | . | . | -3
O=C(CSc1nnc2ccc(-c3ccccn3)nn12)NCc1ccc(Cl)cc1 | . | . | . | 7
Oc1[nH]c2ccccc2c1N=Nc1nnc(-c2ccccc2)c2ccccc12 | . | . | . | 34
O=c1[nH]c(-c2ccccn2)nc2ccccc12 | -8 | -4 | . | 42*
COc1ccc(N2CCN(CCCNC(=O)C(=O)c3c[nH]c4ccccc34)CC2)cc1 | 0 | 4 | -9 | 48*
N#Cc1cccnc1N1CCC(CNC(=O)C2(c3ccc(Cl)cc3)CCCC2)CC1 | . | . | . | -2
O=S(=O)(NCCNc1ccc(Nc2ccccn2)nn1)c1ccc(C(F)(F)F)cc1 | . | . | . | 22
CC(C)c1ccc(N2CCN(CC(=O)NCCOc3ccc(F)cc3)C2=O)cc1 | . | . | . | -8
O=C(c1cc2ccccc2[nH]1)N1CC(N2C(=O)C3CC=CCC3C2=O)C1 (stereo not drawn) | . | . | . | -12
Cc1ccc(C(=O)OCC(=O)N(C)c2ccccc2)c(C)c1 | -3 | -1 | -6 | -13
O=[N+]([O-])c1ccc(Cl)c(S(=O)(=O)NCCOc2ccc(F)cc2)c1 | . | . | . | 13
CCCCNc1c([N+](=O)[O-])cc(C(=O)O)cc1[N+](=O)[O-] | -6 | 8 | -1 | -1
O=C(N=c1ccn(-c2nc3ccccc3nc2NS(=O)(=O)c2ccccc2)cc1)c1cccs1 | 0 | 413* | 0 | -15
Cn1cc(S(=O)(=O)NCC2CCN(C(=O)NC(C)(C)C)CC2)cn1 | . | . | . | -8
CCn1c(SCC(=O)NC(=O)NCc2ccco2)nc2sc(C)c(C)c2c1=O | 38* | -3 | i | -2
O=c1[nH]c2ccccc2c(=O)n1C1CCN(S(=O)(=O)c2ccc3c(c2)OCCO3)CC1 | . | . | . | -6
O=[N+]([O-])c1ccc(N2CCOCC2)cc1N1CCCCC1 | 9 | 1 | i | 14
O=C(COc1ccc(Cl)cc1Cl)N1CCN(Cc2nc(-c3ccco3)cs2)CC1 | . | . | . | 35*!
NC(=Nc1nc2c(c(=O)[nH]1)CCC2)Nc1cccc2ccccc12 | . | . | . | -7
CC(C)N1CC2=C(OC(N)=C(C#N)C2c2cccnc2)/C(=C/c2cccnc2)C1 (stereo not drawn) | 7 | 64* | -3 | -3
NS(=O)(=O)c1cc2c(cc1Cl)NCNS2(=O)=O | -4 | 5 | 24* | -6
O=C(NCc1ccccn1)Nc1cc(Cl)ccc1Cl | 6 | -10 | -2 | 1
CCC(CO)Oc1cc(NCc2ccc(Cl)cc2)c2ncn(C(C)C)c2c1 (stereo not drawn) | 9 | 2 | i | 4
CCOC(=O)N1CCc2c(sc(NC(=O)c3ccc(F)cc3)c2C#N)C1 | . | . | . | 0
SMILES | Mtb hypoxia rep | MazEF act | Vc quorum ag | SSB-PriA inh
O=c1/c(=C/c2ccc(F)cc2F)sc2nc3ccccc3n12 | . | . | . | 40*
CN(C)c1ccc(-c2nn3c(-c4cccnc4)nnc3s2)cc1 | 3 | 35 | . | -1
CN(C)S(=O)(=O)c1ccc(C(=O)OCC(=O)NC(=O)NC2CCCC2)cc1 | 31* | 2 | -1 | 2
CCN1C(=O)c2cccc3c(NC(=O)Cc4ccc(C(C)C)cc4)ccc1c23 | . | . | . | -6
Cc1cc(Cl)ccc1OCC(=O)NNC(=O)C1CSC2(C)CCC(=O)N12 (stereo not drawn) | 7 | -9 | i | -15
CC(C)Cn1c(=O)c(C(=O)Nc2ccncc2)c(O)c2ccccc21 | 42* | -102 | i | -4
COCCCn1c(O)c(C=Nc2cc(OC)ccc2OC)c(C)c(C#N)c1=O | . | . | . | -3
CC(=O)Nc1ccc(S(=O)(=O)Nc2cc3c(cc2C(C)=O)OCO3)cc1 | 4 | 6 | i | 1
CCOC(=O)c1cnn2ccc(NC(=O)c3cnn(-c4ccccc4)n3)cc12 | . | . | . | 25
CC1=CC(=O)C(C(C)C)=C/C1=C(\c1cc(C(C)C)c(O)cc1C)c1ccccc1S(=O)(=O)O | . | . | . | 59*
Cn1cc(/C=C/c2cc[n+](C)cc2)c2cc(Cl)ccc21 | 35* | -520 | -1 | -12
CCOc1cccc2cc(C(=O)Nc3ccc(SC)nn3)c(=O)oc12 | . | . | . | 5
O=C(Cn1ccc2ccccc21)Nc1cc(N2CCN(Cc3ccccc3)CC2)ncn1 | . | . | . | 44*
COc1ccc(CCn2c(=N)c(C(=O)NCc3ccco3)cc3c(=O)n4ccccc4nc32)cc1OC | -1 | -14 | i | 19
CCC(=O)Nc1nnc(S(=O)(=O)N2CCCCCC2)s1 | 6 | 0 | 0 | 100*
O=C1NC(=O)C(=Cc2ccc(Br)s2)C(=O)N1 | . | . | . | -2
O=C1/C(=C/c2cn(-c3ccccc3)nc2-c2cc3ccccc3o2)Oc2cc(O)ccc21 | . | . | . | -11
COc1cccc(OCC(=O)Nc2ccc3c(c2)CCC(=O)N3CCC(C)C)c1 | . | . | . | 3
O=C(NC(=S)NNC(=O)c1ccccc1O)c1cccnc1 | 3 | -3 | 0 | 62*
CS(=O)(=O)c1ccc2nc(NC(=O)c3ncc(-c4ccccc4)o3)sc2c1 | . | . | . | -10
Cc1cc(C)nc(NS(=O)(=O)c2ccc(NC(=O)c3ccccc3-c3ccc(C(F)(F)F)cc3)cc2)n1 | . | . | . | -1
O=C1C(=O)c2ccccc2-c2ccccc21 | . | 4 | i | 14
COc1ccccc1NC(=O)CSc1nc2nc(C)cc(C)c2c(=O)[nH]1 | 0 | 51* | i | -5
CC(C)=C(NC(=O)c1ccccc1)C(=O)NC(Cc1ccccc1)C(=O)O (stereo not drawn) | 7 | -8 | 15* | -14
NS(=O)(=O)c1ccc(NC(=O)c2ccc3c(c2)CCCC3)cc1 | -1 | 72* | 0 | -12
SMILES | Mtb hypoxia rep | MazEF act | Vc quorum ag | SSB-PriA inh
Cn1cccc1C=NNC(=O)c1cc2ccccc2cc1O | 9 | . | . | 43*
Cc1cc(Nc2cccc(F)c2)n2c(n1)nc1ccccc12 | 4 | 57* | i | 2
NC(=O)CSc1nnc(-c2cc(-c3cccs3)nc3ccccc23)o1 | 2 | 59* | 0 | -20
COc1ccc(C(=O)Oc2c(CN3CCOCC3)cc(Cl)c3cccnc23)cc1 | 1 | -3 | 4 | -9
CSc1ccccc1C(=O)NCCn1ccnc1-c1ncccn1 | . | . | . | 97*
O=C(C1CCC(Cn2c(=O)[nH]c3ccsc3c2=O)CC1)N1CCN(c2ccccc2F)CC1 (stereo not drawn) | . | . | . | -14
N#Cc1ccc(C23OCCN2CCn2nc4ccccc4c23)cc1 (stereo not drawn) | -2 | 6 | -1 | -7
CCOC(=O)CSc1nc2cc3c(cc2cc1C)OCO3 | 3 | -1 | 1 | -6
CCSc1nnc(NC(=O)c2cnccn2)s1 | 6 | 4 | . | -6
NNS(=O)(=O)c1ccc(N2CCCC2=O)c([N+](=O)[O-])c1 | 12 | 227* | 0 | -2
COc1ccc(-n2ccnc2SCC(=O)Nc2cccc3ccccc23)cc1 | . | . | . | 58*
Cc1cc(Br)ccc1NC(=O)CSc1cccc2cccnc12 | . | . | . | 82*
CS(=O)(=O)N1N=C(c2ccccc2)CC1c1ccc2nccnc2c1 (stereo not drawn) | -1 | -1 | 0 | -7
O=C(Cn1c(=O)n(Cc2ccc3c(c2)OCO3)c(=O)c2ncccc21)Nc1ccccc1C(F)(F)F | . | . | . | -5
CC(C)(Oc1ccc(Cl)cc1)C(=O)N1CCN(C(=O)c2cnn3c2CCCC3)CC1 | . | . | . | -20
CN1CCCc2cc(CCNC(=O)COc3ccccc3)ccc21 | . | . | . | 70
CCCN1CCCc2cc(CCNC(=O)Cc3ccc(F)cc3)ccc21 | . | . | . | 73*
CCC(CO)Oc1cc(NCc2ccc(Cl)cc2Cl)c2ncn(C(C)C)c2c1 (stereo not drawn) | 2 | -5 | -3 | 39*
Cc1ccc(/C=C/C(=O)N2CCN(Cc3ccccc3)CC2)o1 | 59* | 9 | 0 | 16
CC1=CC(C)(C)N2C(=O)C(=Nc3ccc(O)cc3)c3cccc1c32 | 12 | 11 | 0 | 40*

Source: PubChem BioAssay
